Compound activity (PubChem BioAssay)
Most compounds without a hit are left out; they make up all but 7.6% or so of the library.
PLAP activator: PLAP enzyme activators, biochemical, luminescence, HTS | Alkaline phosphatase, placental type (Homo sapiens), P05187 | hit rate 1.2% among 96,000 | purified PLAP enzyme, luminescent substrate read-out; active compounds read high | activation fold at 20 µM; in the data active = activation fold above about 2
Target sequence (P05187 whole entry, looked up): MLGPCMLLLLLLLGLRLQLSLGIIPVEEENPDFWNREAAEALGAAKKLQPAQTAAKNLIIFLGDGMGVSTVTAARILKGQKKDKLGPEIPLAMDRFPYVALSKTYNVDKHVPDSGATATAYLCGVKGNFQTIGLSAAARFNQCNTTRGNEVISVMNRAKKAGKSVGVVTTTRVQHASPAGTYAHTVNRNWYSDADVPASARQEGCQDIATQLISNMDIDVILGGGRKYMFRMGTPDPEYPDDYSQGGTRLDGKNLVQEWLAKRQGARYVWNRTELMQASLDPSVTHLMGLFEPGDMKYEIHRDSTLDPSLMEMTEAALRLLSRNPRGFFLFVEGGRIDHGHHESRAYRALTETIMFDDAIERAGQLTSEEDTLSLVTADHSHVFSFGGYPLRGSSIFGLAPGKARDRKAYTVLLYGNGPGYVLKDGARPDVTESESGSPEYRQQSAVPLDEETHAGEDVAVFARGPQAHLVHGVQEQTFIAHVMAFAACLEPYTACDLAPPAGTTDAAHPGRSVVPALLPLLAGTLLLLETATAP
Cav32 inh: Cav3.2 calcium influx blockers – cell-based, Fluo-4 calcium fluorescence, FDSS, MLSMR library, primary screen | Cav3.2-expressing cells; active compounds read low | AID 449739, 2010 | Voltage-dependent T-type calcium channel subunit alpha-1H (Homo sapiens), O95180 | hit rate 4% among 100,000 | B-score at 10 µM;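 active = single-dose well whose peak fluorescence ratio is a statistical outlier from its plate by either plate-standardised score or position-corrected B-score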
M1 antag: antagonists of rat M1 muscarinic receptor | CHO-M1 cells, Fluo-4 calcium, ACh EC80 antagonist mode; active compounds read low | hit rate 3.4% among 64,000 | AID 628, 2007 | Muscarinic acetylcholine receptor M1 (Rattus norvegicus), P08482 | B-score at 10 µM;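 active = calcium fluorescence response, raw or row-and-column corrected B-score, differing from the plate sample mean either way at a set confidence level, mostly lower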
M1 agonist: M1 muscarinic receptor agonists, primary screen, CHO-M1 cells, Fluo-4 calcium, agonist mode; hit rate 3% among 64,000; Fluo-4 calcium fluorescence; active compounds read high; B-score at 10 µM; Muscarinic acetylcholine receptor M1;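 active = fluorescence rise, raw or as B-score row- and column-corrected plate score, outside the 99.7% band of its plate's samples, either direction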
M1 agonist conf: rat M1 muscarinic receptor agonists, confirmation, CHO-M1 cells, Fluo-4 calcium, duplicate retest. shares compounds with M1 agonist. Fluo-4 calcium fluorescence, agonist mode; actives lie on both sides. fluorescence change (max-min) at 10 µM. hit rate 19% among 1,700. AID 1488, 2009;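 active = fluorescence change differs from the solvent-only DMSO control mean at a set confidence level in both duplicate runs; inconclusive = differs from solvent-only control mean in just one of two runs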;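 note: an EC20 dose of acetylcholine follows compound addition during the same imaging run; raw fluorescence intensity difference in instrument units with no normalization to controls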
M4 agonist ctr: agonist activity at rat M4 receptor, confirmation, counter-screen for M1 allosteric modulator project, cell-based, agonist mode. CHO M4/Gqi5 cells, Fluo-4 calcium fluorescence; actives lie on both sides. shares compounds with M1 agonist. hit rate 9% among 1,700. fluorescence change (max-min) at 10 µM. AID 1741, 2009;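 active = fluorescence change differing from the plate's solvent-only control wells at 99.7% confidence in both duplicates, whether higher or lower; inconclusive = differs from solvent controls in only one of two duplicates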
Numbers without * were called inactive; ? = inconclusive; · = no result given.

SMILES | PLAP activator | Cav32 inh | M1 antag | M1 agonist | M1 agonist conf | M4 agonist ctr
CCn1c(SCC(=O)N2CCOCC2)nc2oc3c(Cl)cc(Cl)cc3c(=O)c2c1=O | 1.2 | 0.78 | -0.78 | 4.4* | 5.6 | 5
COc1ccc(C(=O)n2nc(-c3ccccc3)nc2N)cc1OC | 1 | -0.75 | 0.12 | 1.1 | · | ·
CC(C)CC(CO)N1CCN(C(=O)c2ccc(Cl)cc2)CCC1=O (stereo not drawn) | · | -0.13 | · | · | · | ·
Clc1cc(CSc2ccccc2)nc(-c2ccccc2)n1 | 0.8 | 0.04 | · | · | · | ·
COC(CNC(=O)c1cc(C)nn1-c1ccccc1)OC | 1 | -0.018 | · | · | · | ·
CCCNc1nc(-c2cc(-c3ccc(Cl)cc3)on2)cc(C(C)C)n1 | · | 0.41 | · | · | · | ·
O=C(CCc1nc2ccccc2[nH]1)N1CCN(C(=O)c2ccco2)CC1 | · | · | 0.76 | -0.41 | · | ·
CCOc1ccc(-c2nc(-c3ccccc3C)no2)cc1 | 0.9 | 0.23 | 0.86 | -0.031 | · | ·
COC(=O)CSc1nnc(CNC(=O)c2cccs2)n1-c1cc(OC)ccc1OC | 1.1 | 0.097 | 0.79 | 0.62 | · | ·
O=C(CSc1nc2ccccc2[nH]1)Nc1ccccc1N1CCOCC1 | 1.8 | 0.15 | 0.43 | 0.92 | · | ·
C/C(=N/NC(=O)c1ccco1)c1cccc(NC(=O)c2ccc(C)o2)c1 | 0.9 | 0.54 | · | · | · | ·
COc1ccc(NC(=O)CCOc2ccccc2)cc1 | 1.1 | -0.11 | · | · | · | ·
O=C(c1ccco1)N1CCN(CC2CC3C=CC2C3)CC1 (stereo not drawn) | 0.9 | -0.06 | -2.4* | 6.2* | ? | -57
CC(=O)Nc1nc2n(n1)C(c1ccccc1)C=C(c1ccccc1)N2 (stereo not drawn) | 2.1* | -0.037 | 0.27 | 20* | 132* | 97
COc1ccccc1N=c1oc2cc(O)ccc2cc1C(N)=O | 0.9 | 0.88 | -1.7 | 7.6* | 39 | 12
S=c1[nH]nc(-c2cc(-c3ccco3)[nH]n2)n1-c1ccccc1Cl | 1.8 | 2.2 | · | · | · | ·
O=C(c1cnc(N2CCN(c3ncccn3)CC2)c2ccccc12)N1CCN(c2ccccn2)CC1 | 1.2 | -0.38 | -1.3 | 12* | -10 | -12
COc1cc(C(=O)Nc2ccc3c(c2)OCCO3)ccc1OC(C)C | 1.3 | · | 0.73 | 3.7* | -25 | -40
O=C(Cn1cnc2c(nnn2Cc2ccc(Cl)cc2)c1=O)NCc1ccco1 | · | 0.01 | -0.7 | -0.045 | · | ·
CC(=O)c1c(C)n(CC(=O)NCc2ccc3c(c2)OCO3)c2ccccc12 | 0.9 | -2.9 | -0.49 | 3.4* | ? | -37
CCOC(=O)N1CCN(Cc2nc(-c3ccc(C)cc3)no2)CC1 | 1.2 | 0.36 | 0.99 | 2.5* | -4.9 | -11
COc1cccc2cc(-c3nnc(SCC(=O)Nc4nc(C)cs4)n3C)oc12 | 1 | -0.57 | 0.39 | 3.9* | ? | -60
COCCn1c(N)c(C(=O)NCC2CCCO2)c2nc3ccccc3nc21 (stereo not drawn) | 1.5 | -2.6 | -0.55 | 7.8* | -26* | ?
O=C(NCCNS(=O)(=O)c1ccccc1Cl)c1cc(OCC(F)(F)F)ccc1OCC(F)(F)F | 1 | -0.26 | · | · | · | ·
CC1Cc2ccccc2N1C(=O)c1ccc2snnc2c1 (stereo not drawn) | 0.8 | 0.81 | 0.31 | 7.5* | -18 | ?
SMILES | PLAP activator | Cav32 inh | M1 antag | M1 agonist | M1 agonist conf | M4 agonist ctr
CCOC(=O)CNC(=O)CSc1ncnc2c1cnn2-c1ccc(C)cc1 | 0.9 | -0.42 | 0.00036 | -2.2* | 5.3 | -19
OC(COc1ccccc1Cl)CN1CCN(CC(O)COc2ccccc2Cl)CC1 (stereo not drawn) | 1.5 | -2.2 | -0.49 | 5.2* | -13 | ?
O=C(COC(=O)c1ccccc1S(=O)(=O)N1CCCCC1)NCC(F)(F)F | 1.3 | 1.2 | -0.85 | 0.25 | · | ·
CN1CCc2c(sc3c2C(=O)NC(c2cccc(OC(=O)c4cccs4)c2)N3)C1 (stereo not drawn) | 1.5 | · | -0.014 | 5.7* | 39 | 41
O=S1(=O)[C@H]2C[C@@H]3C=C[C@]2(CN1Cc1ccc(C(F)(F)F)cc1)O3 | · | 0.94 | · | · | · | ·
O=C(O)C1CC(=O)N(c2ccc3c(c2)OCCO3)C1 (stereo not drawn) | 1.1 | 0.031 | · | · | · | ·
COc1ccc(N(CC(=O)N2CCCC(C)C2)S(=O)(=O)c2c(C)nn(C)c2C)cc1 (stereo not drawn) | 1.5 | 0.12 | -0.53 | -0.54 | · | ·
COc1ccc(NC(C)=O)cc1NC(=O)CN1CCN(CC(=O)Nc2ccccc2Cl)CC1 | 1.3 | 1.3 | -0.035 | 4* | ? | -71
Cc1ccccc1S(=O)(=O)Cc1ccc(C(=O)N2CCN(c3cccc(C)c3C)CC2)o1 | 1.4 | -2.1 | -0.63 | 9.7* | ? | -31
COc1ccccc1N(C)S(=O)(=O)c1ccc(C(=O)OCC(=O)NCc2ccco2)cc1 | 1.1 | -1.2 | -0.65 | 6.9* | -19 | -38
O=C(C1CC1)N1CCc2cc(Br)cc(S(=O)(=O)N3CCOCC3)c21 | 1 | 1.7 | 0.076 | 3* | -4.8 | -20
O=C(Nc1nnc(CCN2CCCCC2)s1)C1CCCCC1 | 0.9 | 0.67 | -1.7 | 2.7* | ? | -76
CC1CN(C(=O)Nc2ccc3snnc3c2)c2ccccc21 (stereo not drawn) | 0.9 | -1.9 | 0.12 | 1.7 | · | ·
Nc1ccc2nc(-c3ccc(Cl)cc3)[nH]c2c1 | 0.9 | · | -0.67 | -2.2* | ? | -80
COC(=O)C(Cc1cnc[nH]1)NC(=O)C1CCC(=O)N1 (stereo not drawn) | 1 | -0.26 | 0.37 | -0.71 | · | ·
CCC(C)(C)NC(=O)C(c1ccc(OC)cc1)N(CC1CCCO1)C(=O)CCC(=O)Nc1cc(C)on1 (stereo not drawn) | · | 0.095 | · | · | · | ·
O=C(CN1CCN(S(=O)(=O)c2cc(Cl)ccc2Cl)CC1)Nc1ccc2c(c1)OCCO2 | 1.5 | · | 0.58 | 4.1* | -31* | ?
COc1ccccc1N=C1SC(C(=O)Nc2ccc(F)cc2)CC(=O)N1C (stereo not drawn) | · | 1.2 | · | · | · | ·
COc1ccccc1-c1nnc(SCC(=O)Nc2ccc(Cl)cc2Cl)o1 | 1.9 | -0.4 | 0.41 | -0.51 | · | ·
CCCC(=O)c1ccc(N2CCN(C(=O)c3ccccc3)CC2)c(F)c1 | 1.4 | 0.28 | -2.4 | 4.1* | 0.12 | -42
CCn1c(CC(C)C)n[nH]c1=S | 0.9 | 0.44 | 0.024 | -0.22 | · | ·
C#CCOCCOCCOCCNc1nc(N2CCN(C(=O)[C@H](CCCCN)n3cc(C(N)CO)nn3)CC2)nc(N2CCN(C(=O)[C@H](CCCCN)n3cc(C(N)COC(=O)C(F)(F)F)nn3)CC2)n1 (stereo partly drawn) | · | 0.0082 | · | · | · | ·
